Compound activity: PubChem BioAssay, Broad Institute
Shown is part of a subset that was picked to be rich in hits.
IDE exosite inh – exo-site inhibitors of human insulin-degrading enzyme | P14735 | purified IDE, FL-6b probe fluorescence polarization; stronger effect = lower value | z-score at 20 µM | hit rate 6.3% among 17,000 | AID 1259349;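 active = z-score of -3 or lower, meaning strong loss of probe binding signal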;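 note: His-tagged human IDE residues 42-1019 made in E. coli with 30 nM FL-6b probe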
Target sequence (P14735 42-1019 limits assumed): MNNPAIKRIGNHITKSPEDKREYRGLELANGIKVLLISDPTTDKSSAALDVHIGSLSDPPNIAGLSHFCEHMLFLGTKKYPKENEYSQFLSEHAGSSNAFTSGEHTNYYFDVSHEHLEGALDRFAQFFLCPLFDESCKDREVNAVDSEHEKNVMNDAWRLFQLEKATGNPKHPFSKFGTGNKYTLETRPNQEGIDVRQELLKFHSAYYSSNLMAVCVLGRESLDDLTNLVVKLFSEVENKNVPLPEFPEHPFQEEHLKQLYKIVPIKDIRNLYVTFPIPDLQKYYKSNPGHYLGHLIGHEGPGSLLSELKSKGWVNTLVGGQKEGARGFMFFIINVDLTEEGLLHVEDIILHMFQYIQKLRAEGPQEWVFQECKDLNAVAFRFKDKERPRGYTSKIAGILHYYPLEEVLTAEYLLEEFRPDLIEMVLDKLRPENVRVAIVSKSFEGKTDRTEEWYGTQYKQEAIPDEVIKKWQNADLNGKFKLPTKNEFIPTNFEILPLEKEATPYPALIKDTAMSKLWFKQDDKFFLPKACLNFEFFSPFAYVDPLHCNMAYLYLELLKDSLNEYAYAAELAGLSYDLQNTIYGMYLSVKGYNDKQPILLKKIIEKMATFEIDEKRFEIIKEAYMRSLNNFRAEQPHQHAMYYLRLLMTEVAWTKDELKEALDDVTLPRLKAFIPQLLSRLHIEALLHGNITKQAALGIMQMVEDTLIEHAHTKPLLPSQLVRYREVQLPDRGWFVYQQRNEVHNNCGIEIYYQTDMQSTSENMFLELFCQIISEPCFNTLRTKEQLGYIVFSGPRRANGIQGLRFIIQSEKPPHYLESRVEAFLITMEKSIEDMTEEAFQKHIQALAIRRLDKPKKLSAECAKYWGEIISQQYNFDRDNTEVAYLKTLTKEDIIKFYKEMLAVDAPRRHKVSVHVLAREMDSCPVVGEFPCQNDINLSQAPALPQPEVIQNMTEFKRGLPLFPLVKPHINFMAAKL
An asterisk follows results filed as active.

For O=C(Nc1ccccc1F)N1CCCCN2[C@H](CO)[C@H](c3ccc(C#Cc4cccnc4)cc3)[C@@H]2C1 the results were IDE exosite inh -6.83*.
`N#Cc1ccc(-c2ccc([C@@H]3[C@@H](CO)N4C(=O)CN(C(=O)Cc5ccccc5)C[C@H]34)cc2)cc1` gave IDE exosite inh 3.32.
O=C(Nc1cccc(F)c1)N1CC(=O)N2[C@@H](CO)[C@@H](c3ccc(-c4ccccc4F)cc3)[C@@H]2C1 was read as IDE exosite inh -1.88.
Screening O=C(C[C@@H]1C=C[C@@H](NC(=O)c2ccncc2)[C@H](CO)O1)NCC1CC1 returned IDE exosite inh 0.281.
Screening CN(C)C(=O)c1ccc(-c2ccc([C@H]3[C@H](CO)N4C(=O)CN(C(=O)CC5CC5)C[C@@H]34)cc2)cc1 returned IDE exosite inh -1.86.
`CC(=O)N1[C@H](CO)[C@H](c2ccc(-c3cccnc3)cc2)[C@@H]1CNC(=O)C1CC1` gave IDE exosite inh 0.0981.
O=C(NC1CCCC1)N1CCCCN2[C@H](C1)[C@@H](c1ccc(/C=C/c3ccccc3)cc1)[C@@H]2CO was read as IDE exosite inh -9.59*.
`O=C(Nc1cc(F)ccc1F)N1CC(=O)N2[C@H](CO)[C@@H](c3ccc(-c4cccc(F)c4)cc3)[C@H]2C1` gave IDE exosite inh 1.02.
O=C(C1CCCCC1)N1CC(=O)N2[C@H](CO)[C@@H](c3ccc(-c4cccnc4)cc3)[C@@H]2C1 was read as IDE exosite inh -5.08*.
CC(=O)NC[C@H]1[C@@H](c2ccc(-c3ccccc3)cc2)[C@H](CO)N1C(=O)C1CC1 was read as IDE exosite inh 2.73.
For OC[C@@H]1[C@@H](c2ccc(-c3ccccc3)cc2)[C@@H]2CN(Cc3ccccn3)CCCCN12 the results were IDE exosite inh -2.94.
For CCS(=O)(=O)N1CC(=O)N2[C@H](CO)[C@@H](c3ccc(C#Cc4ccc(F)cc4)cc3)[C@H]2C1 the results were IDE exosite inh 0.789.
`COc1cccc(NC(=O)C[C@H]2CC[C@H]3[C@@H](COc4ccc(NC(=O)C5CC5)cc4C(=O)N3C)O2)c1` gave IDE exosite inh -0.325.
`CCS(=O)(=O)N1CC(=O)N2[C@@H](CO)[C@H](c3ccc(-c4ccccc4C)cc3)[C@@H]2C1` gave IDE exosite inh -5.78*.
For COc1ccccc1-c1ccc([C@H]2[C@@H](C#N)N(C(=O)C3CC3)[C@@H]2CO)cc1 the results were IDE exosite inh -3.17*.
`O=C(C1CCC1)N1CC(=O)N2[C@@H](CO)[C@H](c3ccc(-c4ccccc4F)cc3)[C@@H]2C1` gave IDE exosite inh -0.805.
`COc1ccccc1-c1ccccc1[C@H]1[C@H](C#N)N(C(=O)C2CC2)[C@H]1CO` gave IDE exosite inh 3.42.
Screening CN1C(=O)c2cc(NC(=O)Nc3ccccc3F)ccc2OC[C@H]2O[C@@H](CC(=O)NCCc3ccncc3)CC[C@@H]21 returned IDE exosite inh -0.532.
Screening CCCC#Cc1ccc([C@@H]2[C@@H](CO)N3C(=O)CN(S(=O)(=O)c4ccccc4C)C[C@H]23)cc1 returned IDE exosite inh -1.57.
Screening COc1ccc(-c2ccc([C@@H]3[C@H](C#N)N(C(=O)NC(C)C)[C@H]3CO)cc2)cc1 returned IDE exosite inh 0.0838.
OC[C@H]1[C@H](c2ccc(C#Cc3ccccc3F)cc2)[C@@H]2CN(CC3CCOCC3)CCCCN12 was read as IDE exosite inh 0.242.
Screening Cc1ccccc1-c1ccc([C@H]2[C@@H](CO)N3CCCCN(S(C)(=O)=O)C[C@H]23)cc1 returned IDE exosite inh -7.66*.
Screening COc1ccccc1NC(=O)Nc1ccc2c(c1)C(=O)N(C)[C@H]1CC[C@H](CC(=O)Nc3ccc4c(c3)COC4)O[C@@H]1CO2 returned IDE exosite inh -0.177.
COc1cccc(-c2ccc([C@H]3[C@@H](CO)N4CCCCN(C(=O)c5ccc(F)cc5)C[C@@H]34)cc2)c1 was read as IDE exosite inh -0.66.
Screening CN1CCCCN2[C@H](CO)[C@H](c3ccc(C#CC4(O)CCCC4)cc3)[C@H]2C1 returned IDE exosite inh 3.52.
`COc1ccc(S(=O)(=O)N(C)C[C@H]2Oc3ccc(NC(=O)Nc4ccc(C(F)(F)F)cc4)cc3C(=O)N([C@@H](C)CO)C[C@@H]2C)cc1` gave IDE exosite inh 1.25.
`O=C(CN1CCOCC1)N1CCCCN2[C@H](CO)[C@H](c3ccc(/C=C/c4ccccc4)cc3)[C@H]2C1` gave IDE exosite inh -2.94.
For CN1CCCCN2[C@@H](CO)[C@H](c3ccc(C#Cc4ccccc4F)cc3)[C@@H]2C1 the results were IDE exosite inh -4.4*.
For Cc1ccccc1S(=O)(=O)N1C[C@H](O)COC[C@@H]2O[C@H](CC(=O)N3CCCCC3)CC[C@H]21 the results were IDE exosite inh -0.374.
`COCC(=O)N1CC(=O)N2[C@H](C1)[C@@H](c1ccc(-c3ccccc3C)cc1)[C@@H]2CO` gave IDE exosite inh -13.6*.
Screening O=C(c1ccccn1)N1CC(=O)N2[C@H](CO)[C@@H](c3ccc(C#CCc4ccccc4)cc3)[C@@H]2C1 returned IDE exosite inh -0.00488.
Screening COc1ccc(C#Cc2ccc([C@@H]3[C@@H](CO)N4C(=O)CN(C(=O)c5ccccc5)C[C@H]34)cc2)cc1 returned IDE exosite inh -0.185.
For Cc1ccccc1-c1ccc([C@@H]2[C@H]3CN(S(C)(=O)=O)CCCCN3[C@H]2CO)cc1 the results were IDE exosite inh -5.16*.
Cc1ccccc1-c1ccc([C@@H]2[C@H]3CN(C(=O)Nc4ccccc4)CCCCN3[C@H]2CO)cc1 was read as IDE exosite inh 0.795.
For CCC(=O)N1CCCCN2[C@@H](CO)[C@H](c3ccc(C#Cc4ccccc4F)cc3)[C@@H]2C1 the results were IDE exosite inh -3.92*.
Screening CN1C(=O)c2cc(NC(=O)c3cccc(F)c3)ccc2OC[C@H]2O[C@H](CC(=O)NCC3CCCCC3)CC[C@@H]21 returned IDE exosite inh -1.72.
`COCC(=O)N1CC(=O)N2[C@H](CO)[C@H](c3ccc(C#Cc4cccc(OC)c4)cc3)[C@H]2C1` gave IDE exosite inh -6.59*.
For C[C@H](CO)N1C[C@H](C)[C@H](CN(C)C(=O)c2cnccn2)Oc2cc(C#CCC3CCCC3)ccc2S1(=O)=O the results were IDE exosite inh 0.173.
Screening O=C(C1CCOCC1)N1CC(=O)N2[C@H](C1)[C@H](c1ccc(Br)cc1)[C@@H]2CO returned IDE exosite inh 3.08.
For C/C=C/c1ccc([C@@H]2[C@@H](CO)N3C(=O)CN(C(=O)Nc4ccc(F)cc4)C[C@H]23)cc1 the results were IDE exosite inh 0.195.
For COc1ccc(-c2ccc([C@H]3[C@@H](CO)N4C(=O)CN(C(=O)C5CCC5)C[C@@H]34)cc2)cc1 the results were IDE exosite inh 1.68.
`COc1ccc(NC(=O)N2CC(=O)N3[C@H](CO)[C@H](c4ccc(-c5ccc(C)cc5)cc4)[C@@H]3C2)cc1` gave IDE exosite inh 1.08.
For Cc1noc(C)c1C(=O)N(C)C[C@H]1OCc2ccccc2-c2ccccc2C(=O)N([C@H](C)CO)C[C@@H]1C the results were IDE exosite inh 0.316.
O=C(c1cccnc1)N1CC(=O)N2[C@H](CO)[C@@H](c3ccc(-c4ccc(F)cc4)cc3)[C@H]2C1 was read as IDE exosite inh -0.134.
For CCCNC(=O)c1cc2c(c(-c3cccc(-c4ccc(F)cc4)c3)n1)[C@H](CCO)N([S@@](=O)C(C)(C)C)C2 the results were IDE exosite inh 1.47.
For CC(=O)N(C)C[C@H]1[C@H](c2ccc(-c3cccc(C#N)c3)cc2)[C@@H](CO)N1C(C)=O the results were IDE exosite inh 3.38.
Screening CN1C(=O)c2cc(NS(=O)(=O)c3cccc(F)c3)ccc2OC[C@@H]2O[C@@H](CC(=O)N3CCc4ccccc4C3)CC[C@@H]21 returned IDE exosite inh 0.0308.
Screening Cc1cccc(S(=O)(=O)N2CCCCN3[C@H](C2)[C@@H](c2ccc(C#C[C@@H](C)O)cc2)[C@@H]3CO)c1 returned IDE exosite inh 0.331.
Screening C[C@H](NC(=O)C[C@H]1CC[C@@H]2[C@@H](COc3ccc(NS(=O)(=O)c4ccc(Cl)cc4)cc3C(=O)N2C)O1)c1ccccc1 returned IDE exosite inh -0.443.
